# Test results reported in PubChem BioAssay AID1159580 (chemical genetic matrix, 2015).
# Where “and” joins values, the source holds several entries; their conditions need not be identical. Equal entries are not always repeated. The whole screen tested about 5,500 compounds, of which about 2,000 (36%) were called active. Not shown: some 18% with an inconclusive outcome. The list shows a part of the results. A number with no mark means an inactive call. Rule as the data show it: active = normalized growth mostly below about 0.91 (no sharp cut-off); inconclusive = no clear call, values can overlap the other calls; inactive = mostly above about 0.92.
# Assay: chemical genetic growth profiling, strain panel (AID 1159580);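 also: tested at 20 µM; growth read once vehicle control cultures reached saturation at 30 °C; 1 = growth at the plate median or of vehicle wells; lower values mean less growth of the strain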
# Settings: S. cerevisiae deletion strains, growth OD
smiles,measurement,setting,value
CC(=O)OC1CCC23CC1(C)CCC2C(C)(C)CC3OC(C)=O (stereo unspecified),normalized growth,"locus YAL021C, strain ccr4, hits give low values",1.04
same,normalized growth,"locus YAL026C, strain drs2, hits give low values",1.02
same,normalized growth,"locus YAL030W, strain snc1, hits give low values",0.996
same,normalized growth,"locus YBL061C, strain skt5, hits give low values",1.01
same,normalized growth,"locus YBR009C, strain hhf1, hits give low values",1.01
same,normalized growth,"locus YBR021W, strain FUR4, hits give low values",1.01
same,normalized growth,"locus YBR023C, strain chs3, hits give low values",0.981
same,normalized growth,"locus YBR171W, strain sec66, hits give low values",0.999
same,normalized growth,"locus YBR229C, strain ROT2, hits give low values",0.988
same,normalized growth,"locus YBR231C, strain swc5, hits give low values",1.02
same,normalized growth,"locus YBR279W, strain paf1, hits give low values",1.04
same,normalized growth,"locus YCL011C, strain gbp2, hits give low values",0.995
same,normalized growth,"locus YCL016C, strain dcc1, hits give low values",0.978
same,normalized growth,"locus YCL029C, strain bik1, hits give low values",1.01
same,normalized growth,"locus YCL061C, strain MRC1, hits give low values",1.01
same,normalized growth,"locus YCL069W, strain vba3, hits give low values",0.991
same,normalized growth,"locus YCR088W, strain abp1, hits give low values",0.992
same,normalized growth,"locus YDL005C, strain med2, hits give low values",0.994
same,normalized growth,"locus YDL035C, strain GPR1, hits give low values",1.01
same,normalized growth,"locus YDL040C, strain nat1, hits give low values",0.999
same,normalized growth,"locus YDL074C, strain BRE1, hits give low values",1.01
same,normalized growth,"locus YDL101C, strain DUN1, hits give low values",1.04
same,normalized growth,"locus YDL134C, strain PPH21, hits give low values",1.02
same,normalized growth,"locus YDL185W, strain tfp1, hits give low values",1.03
same,normalized growth,"locus YDL192W, strain arf1, hits give low values",0.974
same,normalized growth,"locus YDR001C, strain nth1, hits give low values",0.984
same,normalized growth,"locus YDR069C, strain doa4, hits give low values",1.01
same,normalized growth,"locus YDR101C, strain arx1, hits give low values",0.98
same,normalized growth,"locus YDR137W, strain rgp1, hits give low values",0.882
same,normalized growth,"locus YDR159W, strain sac3, hits give low values",1.03
same,normalized growth,"locus YDR162C, strain NBP2, hits give low values",0.95
same,normalized growth,"locus YDR195W, strain ref2",1.03
same,normalized growth,"locus YDR297W, strain sur2, hits give low values",1.01
same,normalized growth,"locus YDR318W, strain mcm21, hits give low values",1
same,normalized growth,"locus YDR334W, strain swr1, hits give low values",1.01
same,normalized growth,"locus YDR335W, strain msn5, hits give low values",1
same,normalized growth,"locus YDR388W, hits give low values",0.989
same,normalized growth,"locus YDR392W, strain spt3, hits give low values",0.528 (active)
same,normalized growth,"locus YDR502C, strain sam2, hits give low values",1.01
same,normalized growth,"locus YEL003W, strain gim4, hits give low values",1.03
same,normalized growth,"locus YEL037C, strain rad23, hits give low values",1.01
same,normalized growth,"locus YEL061C, strain CIN8 (second series), hits give low values",1
same,normalized growth,"locus YER015W, strain faa2, hits give low values",1.02
same,normalized growth,"locus YER016W, strain bim1, hits give low values",1
same,normalized growth,"locus YER110C, hits give low values",1.03
same,normalized growth,"locus YER111C, strain swi4, hits give low values",1.01
same,normalized growth,"locus YER155C, strain BEM2 (second series), hits give low values",0.99
same,normalized growth,"locus YER155C, strain BEM2, hits give low values",1.02
same,normalized growth,"locus YER167W, strain BCK2, hits give low values",0.997
same,normalized growth,"locus YFR010W, strain ubp6, hits give low values",1.05
same,normalized growth,"locus YGL078C, strain dbp3, hits give low values",1
same,normalized growth,"locus YGL086W, strain mad1, hits give low values",0.959
same,normalized growth,"locus YGL167C, strain pmr1, hits give low values",0.993
same,normalized growth,"locus YGL173C, strain kem1, hits give low values",1.03
same,normalized growth,"locus YGL227W, strain vid30, hits give low values",1.01
same,normalized growth,"locus YGL240W, strain doc1, hits give low values",1.01
same,normalized growth,"locus YGL248W, strain PDE1, hits give low values",1.04
same,normalized growth,"locus YGL253W, strain hxk2, hits give low values",1.02
same,normalized growth,"locus YGR078C, strain PAC10, hits give low values",0.987
same,normalized growth,"locus YGR135W, strain pre9, hits give low values",1.02
same,normalized growth,"locus YGR252W, strain gcn5, hits give low values",1.1
same,normalized growth,"locus YHR013C, strain ard1, hits give low values",1.01
same,normalized growth,"locus YHR027C, strain rpn1, hits give low values",1
same,normalized growth,"locus YHR030C, strain SLT2, hits give low values",1.01
same,normalized growth,"locus YHR079C, strain IRE1 (second series), hits give low values",0.995
same,normalized growth,"locus YHR079C, strain IRE1, hits give low values",1.01
same,normalized growth,"locus YHR094C, strain hxt1, hits give low values",0.998
same,normalized growth,"locus YHR129C, strain ARP1, hits give low values",1
same,normalized growth,"locus YHR142W, strain chs7, hits give low values",0.963
same,normalized growth,"locus YHR200W, strain rpn10, hits give low values",0.995
same,normalized growth,"locus YIL066C, strain RNR3, hits give low values",0.997
same,normalized growth,"locus YIL073C, strain SPO22, hits give low values",0.995
same,normalized growth,"locus YIL125W, strain kgd1, hits give low values",0.998
same,normalized growth,"locus YIR030C, strain dcg1, hits give low values",0.988
same,normalized growth,"locus YJL092W, strain hpr5, hits give low values",1.01
same,normalized growth,"locus YJL095W, strain BCK1 (second series), hits give low values",1.01
same,normalized growth,"locus YJL095W, strain BCK1, hits give low values",0.969 and 1.04
same,normalized growth,"locus YJL115W, strain asf1, hits give low values",1.01
same,normalized growth,"locus YJL129C, strain trk1, hits give low values",0.881
same,normalized growth,"locus YJL134W, strain LCB3, hits give low values",0.998
same,normalized growth,"locus YJL154C, strain vps35, hits give low values",1
same,normalized growth,"locus YJL164C, strain tpk1, hits give low values",1.02
same,normalized growth,"locus YJL166W, strain qcr8, hits give low values",0.993
same,normalized growth,"locus YJL168C, strain set2, hits give low values",0.985
same,normalized growth,"locus YJL187C, strain SWE1 (second series), hits give low values",1.07
same,normalized growth,"locus YJR043C, strain POL32, hits give low values",1.04
same,normalized growth,"locus YJR066W, strain TOR1, hits give low values",0.98
same,normalized growth,"locus YJR075W, strain HOC1, hits give low values",0.999
same,normalized growth,"locus YKL009W, strain mrt4, hits give low values",0.992
same,normalized growth,"locus YKL068W, hits give low values",0.972
same,normalized growth,"locus YKL085W, strain MDH1 (second series), hits give low values",0.967
same,normalized growth,"locus YKL085W, strain MDH1, hits give low values",0.967
same,normalized growth,"locus YKL160W, strain elf1, hits give low values",1
same,normalized growth,"locus YKR001C, strain vps1, hits give low values",1.01
same,normalized growth,"locus YKR026C, strain gcn3, hits give low values",0.991
same,normalized growth,"locus YKR091W, strain srl3, hits give low values",0.981
same,normalized growth,"locus YLL001W, strain dnm1, hits give low values",0.995
same,normalized growth,"locus YLL026W, hits give low values",1
same,normalized growth,"locus YLL041C, strain sdh2, hits give low values",0.994
same,normalized growth,"locus YLR027C, strain aat2, hits give low values",1.01
same,normalized growth,"locus YLR039C, strain RIC1, hits give low values",0.968
same,normalized growth,"locus YLR058C, strain SHM2, hits give low values",1.05
same,normalized growth,"locus YLR102C, strain apc9, hits give low values",1.01
same,normalized growth,"locus YLR113W, strain HOG1, hits give low values",1
same,normalized growth,"locus YLR221C, strain rsa3, hits give low values",1.01
same,normalized growth,"locus YLR258W, strain gsy2, hits give low values",1.01
same,normalized growth,"locus YLR262C, strain YPT6 (second series), hits give low values",0.961
same,normalized growth,"locus YLR262C, strain YPT6, hits give low values",0.929
same,normalized growth,"locus YLR268W, strain sec22, hits give low values",0.997
same,normalized growth,"locus YLR320W, strain mms22, hits give low values",0.959
same,normalized growth,"locus YLR342W, strain FKS1 (second series), hits give low values",1
same,normalized growth,"locus YLR342W, strain FKS1, hits give low values",0.988
same,normalized growth,"locus YLR357W, strain rsc2, hits give low values",1.07
same,normalized growth,"locus YLR370C, strain arc18, hits give low values",1.04
same,normalized growth,"locus YLR371W, strain rom2, hits give low values",0.959
same,normalized growth,"locus YLR384C, strain iki3, hits give low values",0.997
same,normalized growth,"locus YLR418C, strain cdc73, hits give low values",0.904
same,normalized growth,"locus YML016C, strain PPZ1, hits give low values",1.02
same,normalized growth,"locus YML032C, strain rad52, hits give low values",1.01
same,normalized growth,"locus YML120C, strain ndi1, hits give low values",0.965
same,normalized growth,"locus YML124C, strain tub3, hits give low values",0.99
same,normalized growth,"locus YMR058W, strain fet3, hits give low values",1.03
same,normalized growth,"locus YMR078C, strain ctf18, hits give low values",0.991
same,normalized growth,"locus YMR125W, strain sto1, hits give low values",1
same,normalized growth,"locus YMR129W, hits give low values",1
same,normalized growth,"locus YMR205C, strain PFK2, hits give low values",0.924
same,normalized growth,"locus YMR223W, strain ubp8, hits give low values",1
same,normalized growth,"locus YMR231W, strain pep5, hits give low values",1.02
same,normalized growth,"locus YMR307W, strain GAS1, hits give low values",0.976
same,normalized growth,"locus YNL067W, strain RPL9B, hits give low values",1.01
same,normalized growth,"locus YNL071W, strain lat1, hits give low values",0.836 (active)
same,normalized growth,"locus YNL153C, strain GIM3, hits give low values",1.03
same,normalized growth,"locus YNL183C, strain NPR1, hits give low values",0.974
same,normalized growth,"locus YNL209W, strain ssb2, hits give low values",1.01
same,normalized growth,"locus YNL233W, strain BNI4, hits give low values",1.01
same,normalized growth,"locus YNL248C, strain rpa49, hits give low values",1.04
same,normalized growth,"locus YNL250W, strain rad50, hits give low values",1.03
same,normalized growth,"locus YNL271C, strain bni1, hits give low values",0.996
same,normalized growth,"locus YNL298W, strain CLA4, hits give low values",1
same,normalized growth,"locus YNL307C, strain MCK1, hits give low values",0.943
same,normalized growth,"locus YNL322C, strain KRE1 (second series), hits give low values",1.01
same,normalized growth,"locus YNL322C, strain KRE1, hits give low values",1
same,normalized growth,"locus YNR049C, strain mso1, hits give low values",0.984
same,normalized growth,"locus YNR052C, strain pop2, hits give low values",1.01
same,normalized growth,"locus YOL012C, strain htz1",0.724
same,normalized growth,"locus YOL147C, strain pex11, hits give low values",1
same,normalized growth,"locus YOR001W, strain rrp6, hits give low values",1.04
same,normalized growth,"locus YOR061W, strain CKA2, hits give low values",1.03
same,normalized growth,"locus YOR069W, strain VPS5, hits give low values",1.01
same,normalized growth,"locus YOR070C, strain gyp1, hits give low values",1.01
same,normalized growth,"locus YOR080W, strain dia2, hits give low values",1.02
same,normalized growth,"locus YOR083W, strain WHI5, hits give low values",1.02
same,normalized growth,"locus YOR106W, strain vam3, hits give low values",1.01
same,normalized growth,"locus YOR136W, strain idh2, hits give low values",1.02
same,normalized growth,"locus YOR144C, strain elg1, hits give low values",0.993
same,normalized growth,"locus YOR184W, strain ser1, hits give low values",0.852 (active)
same,normalized growth,"locus YOR231W, strain MKK1, hits give low values",1.04
same,normalized growth,"locus YOR265W, strain rbl2, hits give low values",1.02
same,normalized growth,"locus YOR270C, strain vph1, hits give low values",0.851
same,normalized growth,"locus YOR290C, strain snf2, hits give low values",0.977
same,normalized growth,"locus YOR316C, strain cot1, hits give low values",1
same,normalized growth,"locus YPL051W, strain arl3, hits give low values",0.994
same,normalized growth,"locus YPL078C, strain atp4, hits give low values",0.941
same,normalized growth,"locus YPL106C, strain sse1, hits give low values",1.07
same,normalized growth,"locus YPL240C, strain hsp82, hits give low values",0.999
same,normalized growth,"locus YPL256C, strain CLN2, hits give low values",1.02
same,normalized growth,"locus YPR119W, strain clb2, hits give low values",0.988
same,normalized growth,"locus YPR141C, strain kar3, hits give low values",0.971
same,normalized growth,"locus YPR163C, strain tif3, hits give low values",0.991
same,normalized growth,"locus YPR167C, strain met16, hits give low values",0.994
same,normalized growth,"strain wtn01, hits give low values",0.985
